Test results reported in PubChem BioAssay (NCI).
The panel holds about 83,000 compounds, 20% with a hit somewhere; the sample as a whole holds those more often.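 Cell lines were cultured in 96-well plates, exposed to a single compound concentration, and assessed for percent growth 48 hours later.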 A number with no mark means an inactive call. Calls of active or inactive are those of the source.

tested on: HCT-116 colon; experiment: NCI-60 one-dose screen, 48 h (100 = growth as untreated, 0 = no growth, -100 = all killed); conditions: 10 µM unless noted
Description: Growth inhibition of the HCT-116 human tumor cell line is measured as a screen for anti-cancer activity. Cells are grown in 96 well plates and exposed to the test compound for 48 hours. Compounds are tested at a single concentration, which is 10^-5 M for most compounds. The reported endpoint is percent growth (GI% or GIPRCNT), where numbers from 0 - 100% represent growth inhibition, and numbers from -100% - 0 represent cell death. For example, a value of 40 represents 60% growth inhibition. A value of 0 means no net growth occurred over the course of the experiment. A value of -40 indicates 40% of cells at the beginning of the experiment died by the end of the experiment. A value of -100 means all cells are dead at the end of the experiment.
NCI-60 Human Tumor Cell Lines Screen was performed using the standard one-dose NCI protocol, which is described in more detail at https://dtp.cancer.gov/discovery_development/nci-60/default.htm.
Compounds with GIPRCNT values below 10 were considered active. Activity score was based on GIPRCNT using the following formula: […]
Score is 0 for GIPRCNT values of 100 or above, 50 for GIPRCNT values of 0, and 100 for GIPRCNT values of -100.

Row | SMILES | growth
1 | COC12C=C/C(=C(/C(=O)OCc3cncnc3)C(=O)CCCCCCCCC3(OC)C=C/C(=C(/C(=O)OCc4cncnc4)C(=O)CCCCCCCC1)O3)O2 | -63.8% (active)
2 | CC(C)Cc1nc(Nc2ccccc2)[nH]c(=O)c1C#N | 54.7%
3 | CC(O)Cc1c[nH]c(=O)[nH]c1=O (stereo not given) | 97.2%
4 | COc1ccccc1/C=C/C(=O)Nc1ccc(F)cc1 | 88.1%
5 | O=C(Nc1cccnc1Nc1ccc(Cl)cc1)c1cn(Cc2cccc(Oc3ccccc3)c2)nn1 | 23.4%
6 | CN(C)CCCNC(=O)c1cncnc1Nc1ccc2c(ccn2Cc2cccc(F)c2)c1 | 66%
7 | CCOC(=O)c1c(NC(=O)c2ccccc2)sc2c3c(ccc12)OCN(C)C3 | -20.9% (active)
8 | Cc1cc2oc(/C=C/c3ccccc3)cc(=O)c2c(C)c1Cl | 105%
9 | c1ccc(Nc2nc3c(s2)CCc2c[nH]cc2-3)nc1 | 72.2%
10 | Cn1cc(-c2nonc2-c2c[nH]c3ccccc23)c2cc(Br)ccc21 | 25.6%
11 | CCCCNC(=O)c1ccc2c(c1)nc(-c1ccccc1)n2C1CCCCC1 | 93.1%
12 | CN(C)CCCC1(c2ccc(F)cc2)OCc2cc(-c3csc4ccccc34)ccc21 (stereo not given) | -44.2% (active)
13 | COc1ccc(N/N=C/c2cn(-c3ccc(C(=O)O)cc3)nc2-c2cc3ccccc3oc2=O)cc1 | 49.7%
14 | CS(=O)(=O)Nc1cc(-c2ccc3ncnc(Nc4ccc5c(cnn5Cc5ccccc5F)c4)c3c2)cnc1Cl | 60.4%
15 | Cc1cccc(NC(=O)Cn2cc(CN3CCN(c4ccnc5cc(Cl)ccc45)CC3)nn2)c1 | 95.3%
16 | CC(=O)N1N=C(c2ccc(Nc3nc(Nc4ccc(F)cc4)nc(Nc4ccc(F)cc4)n3)cc2)CC1c1ccc(N(C)C)cc1 (stereo not given) | 43.3%
17 | COc1cc2c(c(OC)c1OC)C(=O)CC(c1cccc(C(=O)Nc3ccccc3Br)c1)O2 (stereo not given) | 81.5%
18 | COC1/C=C/OC2(C)Oc3c(C)c(O)c4c(O)c(c(/C=N/N(c5ccccc5)c5ccccc5)c(O)c4c3C2=O)NC(=O)C(C)=C/C=C/C(C)C(O)C(C)C(O)C(C)C(OC(C)=O)C1C (stereo not given) | 38.7%
19 | COC(=O)c1sccc1-c1cc(O)c(C(=O)Nc2ccccc2)s1 | 94.6%
20 | Clc1ccc(Nc2nnc(CNc3ccccc3)c3ccccc23)cc1 | 9.94% (active)

Row | SMILES | growth
21 | CN1CCOCCN(C)Cc2ccc3ccc(cc3c2)CN(C)CCOCCN(C)Cc2ccc3ccc(cc3c2)C1 | 28.3%
22 | Cc1c2ncccc2nc2[nH]c3ccc(OCCN(C)C)cc3c12 | 12.6%
23 | CCCC(O)Cn1ncc(C(=O)OCC)c1NC(=O)NCc1cccc(C(F)(F)F)c1 (stereo not given) | 61.4%
24 | Cc1cc(Cl)nc(N2CCN(CCNc3ccnc4cc(Cl)ccc34)CC2)n1 | 25.3%
25 | C[C@H]1[C@H](C)CC[C@]2(C(=O)NCCNCCN)CC[C@]3(C)C(=CC[C@@H]4[C@@]5(C)CCC(=O)C(C)(C)[C@@H]5CC[C@]43C)[C@H]12 | -51.8% (active)
26 | CCOc1ncc([N+](=O)[O-])c(OCC)n1 | 105%
27 | CCOC(=O)C/C(=N\Nc1cc(=O)[nH]c2ccc(C)cc12)C(=O)OCC | 99.7%
28 | O=Nc1ccc(NC(=O)Nc2ccc([N+](=O)[O-])cc2)cc1 | 86.5%
29 | Cc1ccc(NC(=O)c2cc3ccccc3cc2O)c(C)c1 | 75.8%
30 | O=C1CCCCN1c1ccc(C2=NCCCN2)cc1 | 92.1%
31 | C1CCC(N2CN3c4nonc4N4CN(C5CCCCC5)CN5c6nonc6N(C2)C3C45)CC1 (stereo not given) | 101%
32 | Nc1nc(N)c2c(n1)NC(c1cccc(Nc3ccnc4cc(C(F)(F)F)ccc34)c1)CC(c1ccc3c(c1)OCO3)=N2 (stereo not given) | 39.9%
33 | O=C(/C=C/C12c3ccccc3C(c3ccccc31)C1C(=O)NC(=O)C12)c1ccc(Cl)cc1Cl (stereo not given) | 2.09% (active)
34 | COc1ccc(C/C(C)=C(\c2ccc(Cl)cc2)c2ccc(OCCN3CCCC3)cc2)cc1 | 78.9%
35 | O=C(Cc1ccc(/C=C/C(=O)c2ncc[nH]2)cc1)Nc1cc(F)c(F)c(F)c1 | 15.8%
36 | COc1ccc(-c2cc(-c3cn(-c4cccc(Cl)c4)nc3-c3ccc(OC)cc3)on2)cc1 | 101%
37 | COc1cc(OC)c2c(=O)c3c(CC=C(C)C)cc(OC)c(O)c3oc2c1 | 81.6%
38 | COCCn1cc(-c2csc(-c3c[nH]c4ccc(F)cc34)n2)c2cccnc21 | 22.2%
39 | O=C(c1ccc(Br)cc1)C(Br)C(c1ccc(Cl)cc1)C(c1ccccc1)[N+](=O)[O-] (stereo not given) | 76.2%
40 | COc1ccc(C2CC(n3ccnc3)c3cc(OC)c(OC)c(OC)c32)cc1O (stereo not given) | 81.1%
